We go through 17 compounds from article PMC5540273 (PLoS ONE, 2017).

Common to all, as to conditions: concentration: 1 μM, replicates: in singlicate; n = 1
For assay [1], the system named is MST1R.
In assay [2] the test system is T1, MST1.
T1 construct: gene STK4

The test system of assay [3] is T2, MST2.
T2 construct: gene STK3

In assay [4] the test system is T3, MST3.
T3 construct: gene STK24

Assay [5] has as its system MST4.
Assay [6] has as its system MTOR.
The subject of assay [7] is MUSK.
For assay [8], the system named is MYLK2.
Assay [9] concerns MYLK4.
Assay [10] concerns MYLK.
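Further: KINOMEscan kinase panel screen.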

With `NS(=O)(=O)c1cccc(N/C=C2\C(=O)Nc3ccc(S(=O)(=O)Cc4c(Cl)cccc4Cl)cc32)c1` [GSK398099], the “%Inh” value came out at 17% in assay [1]; 0% in [2]; 1% in assay [3]; 0% in assay [4]; 0% in assay [5]; 11% in [6]. In addition, the “%Inh” value in assay [7] stood at 7%; in [8], 0%; in assay [9], 1%; in assay [10], 18%.
`Cn1cnc2c(N)ncnc21` [SKF-97623]: the “%Inh” value in assay [1] was 0%; in [2] it was 0%; in [3] it was 24%; in assay [4], 0%; in assay [5] it was 0%; in assay [6] it was 4%. Moreover, the “%Inh” value in assay [7], in assay [8], in [9] and in assay [10] was 0% each time.
For `O=C(Nc1n[nH]c2nc(-c3ccco3)c(Br)cc12)C1CCN(Cc2ccccc2)C1.O=C(O)[C@H](O)[C@@H](O)C(=O)O` (centres unmarked) [SB-742034], the “%Inh” value amounted to 7% in assay [1]; 0% in assay [2]; 46% in assay [3]; 13% in assay [4]; 9% in assay [5]; 0% in assay [6]. Also, the “%Inh” value amounted to 0% in assay [7], 89% in assay [8], 25% in assay [9] and 3% in assay [10].
With `CNc1nc(-c2ccc3c(N)n[nH]c3c2)cc(N2C[C@@H](C(=O)Nc3ccccc3)CC[C@H]2C)n1` [GSK2298859], the “%Inh” value in [1] is on record as 26%; in assay [2] it was 0%; in [3], 0%; in assay [4] it was 0%; in assay [5], 4%; in assay [6], 3%. In addition, the “%Inh” value was 0% in assay [7], 9% in assay [8], 0% in [9] and 11% in assay [10].
On to `Fc1ccc(-c2nc3n(c2-c2ccncc2)CCS3)cc1` [GI98581], for which the “%Inh” value is 39% in assay [1]; 29% in [2]; 25% in assay [3]; 0% in [4]; 0% in assay [5]; 12% in [6]. The “%Inh” value in assay [7] came to 15%; in assay [8], 14%; in assay [9], 0%; in [10], 12%.
Turning to `COc1ccc(CSc2nnc(-c3ccc4ncsc4c3)o2)cc1C(F)(F)F`, the “%Inh” value in assay [1] was 0%; in assay [2], 0%; in [3] it was 0%; in assay [4], 0%; in assay [5] it was 0%; in assay [6] it was 8%. The “%Inh” value in [7] is listed as 1%; in [8] it was 16%; in assay [9], 1%; in assay [10], 0%.
For `CS(=O)(=O)CCNCc1nc(-c2ccc3ncnc(Nc4ccc(OCc5ccccc5)c(Cl)c4)c3c2)cs1.Cl` [GW582764], the “%Inh” value in assay [1] was 14%; in assay [2], 0%; in assay [3] it was 0%; in [4], 0%; in [5], 0%; in assay [6], 8%. The “%Inh” value is 0% in assay [7], 3% in assay [8], 0% in [9] and 0% in assay [10].
As for `CCn1c(-c2c(N)noc2C)nc2cnccc21` [SB-737856], the “%Inh” value in assay [1] was determined as 3%; in [2], 15%; in [3], 0%; in assay [4] it was 0%; in assay [5], 0%; in assay [6], 28%. For the same compound, the “%Inh” value worked out at 6% in [7], 7% in assay [8], 9% in [9] and 6% in assay [10].
For `CN1c2ccc(-c3ccc(C(N)=O)cc3)cc2-c2[nH]ncc2S1(=O)=O`, the “%Inh” value in [1] came out at 0%; in assay [2], 0%; in [3] it was 0%; in assay [4] it was 0%; in assay [5], 2%; in assay [6], 14%. Besides, the “%Inh” value in assay [7] came to 0%; in assay [8] it was 0%; in assay [9], 0%; in assay [10], 73%.
Turning to `Cc1ccccc1Cn1ccn2c(=O)cc(N3CCOCC3)nc12` [GSK2269905], the “%Inh” value is 17% in assay [1]; 0% in [2]; 0% in assay [3]; 0% in assay [4]; 0% in assay [5]; 9% in [6]. Besides, the “%Inh” value in assay [7] is on record as 2%; in assay [8], 8%; in assay [9], 0%; in assay [10], 0%.
On to `Cn1cncc1C(=O)NC1CCN(c2ccnc(Nc3ccc(F)cc3)n2)C1` (centres unmarked) [GSK1379717], for which the “%Inh” value in assay [1] was 34%; in [2], 0%; in assay [3], 34%; in assay [4], 0%; in assay [5] it was 0%; in assay [6], 0%. The “%Inh” value in assay [7] was determined as 0%; in assay [8] it was 1%; in assay [9], 0%; in assay [10] it was 0%.
Take `Cc1ccc(NC(=O)c2ccc(Cl)cc2)cc1-c1ccc(C(=O)Nc2ccncc2)cc1` [GSK1398467]: the “%Inh” value is given as 28% in [1]; 9% in [2]; 0% in assay [3]; 4% in assay [4]; 0% in assay [5]; 0% in assay [6]. The “%Inh” value in assay [7] is listed as 2%; in assay [8], 0%; in assay [9] it was 0%; in assay [10] it was 2%.
`CC(=O)c1cccc(NC(=O)NC2CCN(c3ccnc(Nc4ccc(F)cc4)n3)C2)c1` (centres unmarked) [GSK1379710]: the “%Inh” value in assay [1] is recorded as 31%; in assay [2], 0%; in assay [3], 22%; in assay [4], 3%; in [5], 0%; in [6], 21%. The “%Inh” value in [7] is 8%; in [8], 0%; in assay [9], 21%; in assay [10], 11%.
Turning to `COc1ccc(CSc2nnc(-c3ccc4nccn4c3)o2)cc1C(F)(F)F`, the “%Inh” value is given as 0% in assay [1]; 0% in [2]; 0% in assay [3]; 15% in [4]; 7% in assay [5]; 0% in [6]. The “%Inh” value in assay [7] was found to be 9%; in assay [8], 8%; in [9], 21%; in assay [10], 0%.
As for `CC(C)c1cc(-c2ccc3c(N)n[nH]c3c2)nc(N)n1` [GSK2250882], the “%Inh” value was found to be 3% in assay [1]; 0% in [2]; 0% in assay [3]; 8% in assay [4]; 0% in assay [5]; 11% in assay [6]. The “%Inh” value in assay [7] stood at 0%; in assay [8] it was 23%; in [9] it was 39%; in assay [10], 26%.
Turning to `Cc1c(Cn2c(C)c(C)n3c(=O)cc(N4CCOCC4)nc23)cccc1C(F)(F)F` [GSK2328680], the “%Inh” value in [1] was 12%; in assay [2] it was 2%; in [3] it was 0%; in assay [4] it was 6%; in assay [5] it was 0%; in assay [6], 32%. Moreover, the “%Inh” value in assay [7] is 45%; in [8], 7%; in assay [9] it was 0%; in [10], 14%.
As for `Cc1ccc(NC(=O)Nc2ccc(Cl)c(C(F)(F)F)c2)cc1-c1ccc(C(=O)Nc2ccncc2)cc1` [GSK1398470], the “%Inh” value in assay [1] turned out to be 38%; in assay [2], 9%; in assay [3] it was 0%; in assay [4], 13%; in assay [5], 0%; in assay [6], 16%. Besides, the “%Inh” value in [7] is listed as 10%; in assay [8] it was 0%; in assay [9] it was 2%; in assay [10], 24%.
